From PubChem BioAssay (NCI) come the findings set out here.

The nature of assay [1]: NCI Yeast Anticancer Drug Screen. Data for the rad50 strain (AID 155).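 Note: 0% = growth of vehicle-only cultures of the same strain.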 Conditions: S. cerevisiae rad50 strain growth inhibition; at 50.0 µM; hits give high values. In a few lines:
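Inhibition values express reduced yeast growth in compound-treated cultures relative to vehicle-treated controls.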

Assay [2] can be described thus: NCI Yeast Anticancer Drug Screen. Data for the sgs1 mgt1 strain (AID 161).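 Note: 0% = growth of cultures given vehicle only.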 Conditions: S. cerevisiae sgs1 mgt1 strain, at 50.0 µM, hits give high values. The essentials: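 This yeast growth screen uses a strain with defined DNA-repair lesions; compound-treated growth is compared with vehicle-treated growth.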
A short description of assay [3]: NCI Yeast Anticancer Drug Screen. Data for the cln2 rad14 strain (AID 165).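 Note: 0% = growth equal to vehicle treated cultures.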 Conditions: S. cerevisiae cln2 rad14 strain, at 50.0 µM, hits give high values. The essentials:
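Growth inhibition, relative to vehicle-treated controls, is the read-out. The test organism is a yeast strain with defined genetic alterations, cln2 rad14.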

Assay [4] can be described thus: NCI Yeast Anticancer Drug Screen. Data for the bub3 strain (AID 167). Conditions: S. cerevisiae bub3 mutant strain, at 50.0 µM, hits give high values. In a few lines: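 Steps: expose the mutant yeast strain to compound; grow alongside vehicle-treated cultures; measure growth; express inhibition against the vehicle cultures.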
Assay [5] can be described thus: NCI Yeast Anticancer Drug Screen. Data for the mlh1 rad18 strain (AID 175). Conditions: S. cerevisiae mlh1 rad18 strain growth inhibition; at 50.0 µM; hits give high values. In a few lines: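 Cells of a genetically altered yeast strain, deficient in DNA damage repair, were treated with compound. Their growth was then compared with that of vehicle-treated cultures to give inhibition.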

The nature of assay [6]: NCI Yeast Anticancer Drug Screen. Data for the mec2-1 strain (AID 157). Conditions: S. cerevisiae mec2-1 strain, at 50.0 µM, hits give high values. In a few lines: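 Growth inhibition is read against vehicle-treated controls after compound exposure of the mec2-1 yeast strain, which is defective in DNA damage repair or cell cycle control.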

Molecules are shown by their SMILES. Compounds without any hit were thinned out: in the full panel of roughly 79,000, 15% have a hit. A number with no mark means an inactive call. Active and inactive are the calls of the source. Cut-off read from the data, not from the text of the source: active = growth inhibition above about 70%; inactive = the rest.

Turning to `CC(C)(CC(=O)O)CC(=O)O`, the growth inhibition was 14.4% in assay [1]; 0% in assay [2]; 23.8% in assay [3]; 16.1% in assay [4]; 14.8% in assay [5].
`Nc1ccc(F)cc1F`: the growth inhibition is 6% in assay [1]; -3.7% in assay [2]; -27.1% in assay [3]; 18.1% in assay [4]; 7.35% in assay [5].
The like results for `Cc1cc(Cl)cc(Cc2cc(Cl)cc(C)c2O)c1O` were, in that order, 50.1%, 55%, 29%, 22.1% and 20.6%.
The corresponding values for `Cc1ccc2nc(N)nnc2c1` are -5.9%, 3.9%, 20.8%, -17.1% and -3.15%.
On to `ClCC(Cl)C1CCC(Cl)C(Cl)C1` (stereo not given), for which the growth inhibition is 10.5% in assay [1]; -7.85% in assay [2]; -3.9% in assay [3]; 8.65% in assay [4]; 19.8% in assay [5].
The like results for `CCN(CC)CCN1CNC(=S)NC1` were, in that order, 0.1%, 11.2%, -1.8%, -1.2% and -7.15%.
On to `CC(C)OCC(CCl)OC(=O)Nc1ccccc1` (stereo not given), for which the growth inhibition in assay [6] is 11.2%; in assay [2], 27.4%; in assay [3], -29.1%; in assay [4], 35.1%.
For `O=C(N/N=C\c1ccc(Cl)cc1Cl)c1ccncc1`, the growth inhibition in assay [1] was 1%; in assay [2], 5.15%; in assay [3] it was 19.2%; in assay [4] it was -7%; in assay [5], 3.5%.
The like results for `COc1c(CNC(=O)CCl)cc2[nH]c(C)cc2c1CNC(=O)CCl` were, in that order, 4.9%, 17.3%, 2.2%, 9.7% and -25.9%.
Turning to `CCOC(=O)c1c(C)[nH]c(C)c1C=O`, the growth inhibition is 16.6% in assay [1]; 3.15% in assay [2]; -1.15% in assay [3]; 52.5% in assay [4]; 3.9% in assay [5].
The corresponding values for `Cc1cccc2ccccc12` are -9.65%, 10.5%, 24.4%, -3.6% and 13.8%.
The like results for `CC12CCC3c4ccc(O)cc4CCC3C1CCC2=O` (stereo not given) were, in that order, 26.2%, 14.7%, 12.7%, 18.5% and 3.45%.
As to `O=C(O)c1ccc(OCc2ccccc2)cc1`, the growth inhibition in assay [1] is 12.6%; in assay [2], 38%; in assay [4], -28.1%; in assay [5], 19.9%.
On to `CC(C)c1ncc([N+](=O)[O-])n1C`, for which the figures for the growth inhibition in assay [1], in assay [3] and in assay [4] were -13.2%, -30.1% and 6.15%, respectively.
In the case of `O=C(O)C1CCCN1C(=O)OCc1ccccc1` (stereo not given), the growth inhibition in assay [1] is -23.4%; in assay [2], -17.9%; in assay [3] it was -2.45%; in assay [4], -22.9%; in assay [5] it was -8.9%.
The corresponding values for `CN1CCN(C(=S)S)CC1` are 0.3%, 4.75%, 2.15%, 3.5% and 5.15%.
The corresponding values for `N#C/C(=C\NC(=S)N=Nc1c(O)[nH]c2ccccc12)c1nc2ccccc2s1` are 10.1%, 29.1%, -10.1%, 17.9% and 14.5%.
Turning to `CCOC(=O)C(C#N)=C1CCN(C)CC1`, the growth inhibition is 8.45% in assay [1], -0.75% in assay [2], -27.4% in assay [4] and -5.6% in assay [5].
For the molecule `CCN(C(C)=O)c1ccc([N+](=O)[O-])cc1`, the growth inhibition was -1.65% in assay [6], 2% in assay [2], -41.8% in assay [3] and 3.05% in assay [4].
As to `O=S(=O)(O)c1ccc(O)c(C2CCCCC2)c1`, the growth inhibition was -7.1% in assay [1]; -21.1% in assay [2]; -23.2% in assay [3]; -12.2% in assay [4]; 31.4% in assay [5].
Regarding `CCCc1cccc(CCC)c1NC(=O)Nc1cc(Cl)cc(Cl)c1`, the growth inhibition in assay [1] is 37.5%; in assay [2] it was 47.5%; in assay [3], 37%; in assay [4] it was 44%; in assay [5], 23.6%.
For the molecule `CCNC(=O)Oc1ccc[nH]c1=O`, the growth inhibition in assay [1] was -7.65%; in assay [2] it was -1.1%; in assay [3], -15.9%; in assay [5], -47.8%.
The corresponding values for `N#CC1(O)CCCCC1` are 42.6%, 14.7%, 23.2% and 28.4%.
Take `O=[N+]([O-])c1c(O)c(CNCCCO)cc(CNCCCO)c1O`: the growth inhibition in assay [1] was 13.5%; in assay [2], 18.9%; in assay [3], 19.6%; in assay [4] it was 25.9%; in assay [5] it was 43.1%.
The like results for `S=c1nc(-c2ccccn2)c(-c2ccccn2)n[nH]1` were, in that order, -11%, -1.2%, 11%, -21.8% and -53.7%.
Take `O=C(NCc1ccccc1)/C(=C/c1ccccc1)NC(=O)c1ccccc1`: the growth inhibition was -33.1% in assay [1], -7.2% in assay [3], -12.3% in assay [4] and -42.5% in assay [5].
On to `CC(C)c1ccccc1NC(=O)N1CCC(C(C)C)CC1`, for which the growth inhibition in assay [1] is -20.8%; in assay [2], -29.8%; in assay [3], -22.6%; in assay [4], -7%; in assay [5], -12.7%.
The corresponding values for `O=C(Nc1ccccc1)c1ccco1` are 12.3%, 13.8%, -0.6%, -1.55% and 11.2%.
With `C/C(=N\O)c1ccccn1`, the growth inhibition was -7.6% in assay [1], -17.9% in assay [2], 1.15% in assay [3] and 1.45% in assay [5].
With `O=C1NC(=O)/C(=C\c2ccncc2)N1`, the growth inhibition in assay [1] was 28.9%; in assay [2], -0.3%; in assay [3], 9.3%; in assay [4], -19.8%; in assay [5] it was -56.5%.
The like results for `CN(C)c1ccc(/C=C/C(=O)c2ccc(NC(N)=O)cc2)cc1` were, in that order, -8.35%, -4.5%, -51.6%, -18% and -8%.
Take `COc1ccc(C)cc1NC(=O)SC(C)C`: the growth inhibition in assay [1] was -9.75%; in assay [2], 9.4%; in assay [3], -5.2%; in assay [4], 18.4%; in assay [5] it was 6.1%.
The like results for `CC(C)(C)CC1(C)NC(=O)NC1=O` (stereo not given) were, in that order, -7.3%, 13.1%, -58.2%, 7.25% and 8.45%.
The corresponding values for `CC(=O)NNC(=S)N/C=C/c1c(C)ccc([N+](=O)[O-])c1[N+](=O)[O-]` are -24.5%, -28.4%, -31.9%, -36% and -2.8%.
Regarding `O=C(O)CCCCCNC(=O)OCc1ccccc1`, the growth inhibition was -41.9% in assay [6]; 16.7% in assay [2]; 29.9% in assay [3]; 3.25% in assay [4]; 9.3% in assay [5].
For the molecule `CCOC(=N)CC(=O)Nc1cccc(C)c1Cl`, the growth inhibition was -14.1% in assay [6]; -11.4% in assay [2]; 18.6% in assay [3]; 8.5% in assay [4]; -3.3% in assay [5].
As for `O=C1C=CC(=O)C2=C1CCCC2`, the growth inhibition in assay [6] is 10.9%; in assay [2] it was 10.3%; in assay [3] it was -9.75%; in assay [4], -20.2%; in assay [5], 26.9%.
For `COc1cc(OC)c(NC(=O)C(Sc2nc(C)cc(C)c2C#N)c2ccccc2)cc1Cl` (stereo not given), the growth inhibition was -19.9% in assay [6]; -4.95% in assay [2]; 22.2% in assay [3]; 1.6% in assay [4]; 5.9% in assay [5].
As to `O=C1C=Cc2ccccc2/C1=C/c1[nH]c(=O)[nH]c1O`, the growth inhibition in assay [6] is -1.35%; in assay [2], -9.7%; in assay [3] it was 3.2%; in assay [4], -3%; in assay [5], -5.3%.
With `c1cc(CNCCNCc2ccncc2)ccn1`, the growth inhibition in assay [6] is -48%; in assay [3] it was -4.15%; in assay [4], -34%; in assay [5], -34.5%.
As for `O=S(=O)(OCCOS(=O)(=O)c1ccccc1)c1ccccc1`, the growth inhibition was 1.45% in assay [6], -0.9% in assay [2], -27.9% in assay [3] and 50.7% in assay [5].
In the case of `c1ccc(Nc2ccccn2)nc1`, the growth inhibition in assay [6] is -13.8%; in assay [2] it was -21%; in assay [3], -87.8%; in assay [4] it was 3.8%; in assay [5] it was -24.6%.
Turning to `ClCC(Cl)[C@@H]1CC2C=CC1C2` (stereo not given in full), the growth inhibition was -3.65% in assay [6]; 10.3% in assay [2]; 15.6% in assay [3]; 11.2% in assay [4]; -6.1% in assay [5].
The corresponding values for `C1Cc2onc(-c3noc4c3CCC4)c2C1` are -16.8%, -15.2%, 22.6%, -14.2% and -14.6%.
In the case of `COC1C(=O)CCC2(CO2)C1(O)C1(C)OC1CCC(C)C` (stereo not given), the growth inhibition in assay [6] was -42.4%; in assay [2], -18.5%; in assay [3] it was -3.85%; in assay [4], -16.1%; in assay [5], -4.55%.
The like results for `CC(=O)N(C(C)=O)c1ccc(C)cc1` were, in that order, -18.9%, -14.7%, -9.75%, -11.2% and -13.9%.
As for `CN1C(=O)NC(c2ccc(Cl)cc2)(c2ccc(Cl)cc2)C1=O`, the growth inhibition is 11.1% in assay [6]; -23% in assay [2]; -11.9% in assay [3]; -8% in assay [4]; 91% (active) in assay [5].
For `O=c1cc(C(F)(F)F)[nH]c(=S)[nH]1`, the growth inhibition in assay [6] is -5.05%; in assay [2], -15.8%; in assay [4] it was -24.8%; in assay [5], -26.2%.
As to `O=C(NC1CCCCC1)c1ccc(Cl)cc1`, the growth inhibition in assay [6] is -6.7%; in assay [3], 12.7%; in assay [4], -17.6%.
As to `CCCCCCCCCc1ccc(OC(C)=O)cc1`, the growth inhibition in assay [6] was 97.2% (active); in assay [2], 42.2%; in assay [3], 98% (active); in assay [4], 94.2% (active); in assay [5] it was 98.4% (active).
The corresponding values for `CCN(C(=O)Nc1ccccc1Cl)c1ccccc1` are 13.1%, 8.8%, 2.95%, 7.8% and 11.6%.
The corresponding values for `COc1ccc(Br)c2c1C(=O)CC2` are 23.4%, 29.4%, 28.4%, 5.45% and 32.9%.
